Results: PubChem BioAssay (NCATS)
Inconclusive results are not listed. Entries that show only a call come without a potency. Unmarked numbers belong to inactive results. Active and inactive are the calls of the source. The call rests on the fitted dose curve; in most records, active means well fitted curve in the direction sought with a large enough effect; inconclusive means small, poorly fitted or top-dose-only effect, or another doubt; inactive means no such curve, though single readings can be large; an effect the other way counts as inactive or inconclusive. Peptide text beside a SMILES is read from it.

Columns and labels:
[1] = target: Cellular tumor antigen p53 (Homo sapiens) (UniProt P04637); experiment: Primary qHTS for small molecule compounds that upregulate eGFP-tagged delta133p53alpha (in N-terminal) cells. (AID 2060322); details: NCI-H358 eGFP-delta133p53alpha fluorescence, 24 h; activation: stronger effect = higher value; further: nearly all actives have a fitted effect of over 75% in size; further: potency means the concentration at half of the fitted maximal effect;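 on activation: cells pre-induced with doxycycline then dosed without doxycycline; series mostly up to about 56 µM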
Method in brief: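 NCI-H358 cells pre-induced 24 h with 10 ng/ml doxycycline for eGFP-delta133p53alpha, plated dox-free and exposed 24 h at 37C to titrated compounds. Fixed, Hoechst-stained; gated GFP peak intensity by laser scanning cytometry, normalized to DMSO (0%) and 57.5 uM 5-azacytidine (100%).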

[2] = target: Aldehyde dehydrogenase, mitochondrial (Homo sapiens) (UniProt P05091); experiment: qHTS for Inhibitors of the Aldehyde Dehydrogenase Family (ALDH2) Primary screen (AID 2061308); further: nearly all actives have a fitted effect of over 55% in size
[3] = target: Retinaldehyde dehydrogenase 3 (Homo sapiens) (UniProt P47895); experiment: qHTS for Inhibitors of the Aldehyde Dehydrogenase Family (ALDH1A3) Primary screen (AID 2061315)

Cellular tumor antigen p53 (Homo sapiens), sequence (P04637 whole entry, looked up): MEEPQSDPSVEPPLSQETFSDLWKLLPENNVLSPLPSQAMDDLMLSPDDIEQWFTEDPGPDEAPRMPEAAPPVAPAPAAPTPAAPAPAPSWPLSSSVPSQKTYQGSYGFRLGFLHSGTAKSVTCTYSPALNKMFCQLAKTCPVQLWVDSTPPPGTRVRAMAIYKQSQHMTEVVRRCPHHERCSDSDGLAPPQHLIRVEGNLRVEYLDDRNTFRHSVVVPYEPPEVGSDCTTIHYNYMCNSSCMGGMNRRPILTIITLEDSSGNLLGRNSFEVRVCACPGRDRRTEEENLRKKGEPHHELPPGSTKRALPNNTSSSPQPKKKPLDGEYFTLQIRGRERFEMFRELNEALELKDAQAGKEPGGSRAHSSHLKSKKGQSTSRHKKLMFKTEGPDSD

Structure (SMILES)	activation [1] [%]	Potency [2]	Potency [3]	Potency [1]	activity change, negative = inhibition [2]	activity change, negative = inhibition [3]
C[C@@H]1O[C@@H](O[C@H]2[C@H](O)[C@@H](C(=O)O)O[C@@H](O[C@H]3CC[C@@]4(C)C(CC[C@]5(C)C4CC=C4C6CC(C)(C)CC[C@]6(C(=O)O)CC[C@]45C)C3(C)C)[C@@H]2O[C@@H]2OC[C@@H](O)[C@H](O)[C@H]2O)[C@H](O)[C@H](O)[C@H]1O (stereo partly specified)	2.68	inactive	inactive	–	–	–
C=C1C(=O)O[C@@H]2C/C(C)=C\C(=O)/C=C(\C)[C@@H](OC(=O)/C(C)=C\C)[C@H](O)[C@@H]12	–	inactive	inactive	5.88 µM (active)	–	–
C=C1CC[C@@H]2[C@](C)(CO)[C@H](O)CC[C@@]2(C)[C@@H]1C/C=C1/C(=O)OC[C@@H]1O	–	inactive	inactive	11.7 µM (active)	–	–
CS(=O)(=O)c1ccc([C@H](CC2CCCC2)C(=O)Nc2nccs2)cc1	-11.6	inactive	inactive	–	–	–
CC(=O)NC(C(=O)O[C@H]1CCC(C)(C)[C@@H]2CC=C3C(=O)OCC3(O)[C@@]12C)C(C)C (stereo partly specified)	20.6	inactive	inactive	–	–	–
CN1CCN(C(=O)c2ccc(Nc3nccc(-c4cccs4)n3)cc2Cl)CC1	–	inactive	inactive	30.1 µM (active)	–	–
O=C(O)C(Cc1ccccc1)NC(=O)C1CCCN1 (stereo not drawn) (H-Pro-Phe-OH; configuration not given here)	-13.7	inactive	inactive	–	–	–
Nc1c(Br)cc(Br)cc1CNC1CCC(O)CC1 (stereo unspecified)	29.7	inactive	inactive	–	–	–
C=CC(=O)N1CCCC(n2nc(-c3ccc(Oc4ccccc4)cc3)c3c(N)ncnc32)C1 (stereo unspecified)	18.8	inactive	inactive	–	–	–
CC(C)CC(=O)O[C@@H]1O[C@H](CO)[C@@H](O[C@H]2O[C@H](C)[C@@H](N[C@H]3C=C(CO)[C@@H](O[C@H]4O[C@H](CO)[C@@H](O[C@H]5O[C@H](CO)[C@@H](O[C@H]6O[C@H](CO)[C@@H](O)[C@H](O)[C@H]6O)[C@H](O)[C@H]5O)[C@H](O)[C@H]4O)[C@H](O)[C@H]3O)[C@H](O)[C@H]2O)[C@H](O)[C@H]1O	-13.7	inactive	inactive	–	–	–
CC(C)=CCC[C@](C)(O[C@@H]1O[C@H](CO)[C@@H](O)[C@H](O)[C@H]1O)[C@H]1CC[C@]2(C)[C@@H]1[C@H](O)CC1[C@@]3(C)CC[C@H](O)C(C)(C)C3[C@@H](O[C@@H]3O[C@H](CO)[C@@H](O)[C@H](O)[C@H]3O)C[C@]12C (stereo partly specified)	15.3	inactive	inactive	–	–	–
COc1ccc(C(=O)O[C@H]2CC(C)=CC[C@@]3(C)[C@@H](OC(C)=O)C[C@@](O)(C(C)C)[C@H]23)cc1	1.79	inactive	inactive	–	–	–
C=CC(C)(O)CO[C@@H]1O[C@H](CO)[C@@H](O)[C@H](O)[C@H]1O (stereo partly specified)	-16	inactive	inactive	–	–	–
CCC1OC(=O)C(C)CC(C)C(=O)/C(C)=C/C(C)C(=O)/C=C/C1(C)O (stereo unspecified)	3.05	inactive	inactive	–	–	–
C=C1CC2C3(C)C=CC(=O)OC(C)(C)C3CC(OC(C)=O)C2(C)C2C(=O)OC(C)C(=O)C12C (stereo unspecified)	15.3	inactive	inactive	–	–	–
C[C@@H]1CCC/C=C/[C@H]2CC(=O)C[C@@H]2[C@@H](O)/C=C/C(=O)O1	9.82	inactive	inactive	–	–	–
CC(=O)OC1C(C)C2C(OC3OC(CO)C(O)C(O)C3O)OC=C(C(=O)O)C2C1OC(=O)c1ccccc1 (stereo unspecified)	5.34	inactive	inactive	–	–	–
CCCCNc1ncc(C(=O)NCc2ccc(-n3ccnc3)cc2)c(NC2CCC(O)CC2)n1 (stereo unspecified)	–	inactive	inactive	21.3 µM (active)	–	–
Cc1cc(O[C@@H]2O[C@H](COC(=O)CC(=O)O)[C@@H](O)[C@H](O)[C@H]2O)c(C(C)C)cc1O	0.763	inactive	inactive	–	–	–
CC(=O)OC1CC(=O)C2(C)C3CC4=C(OC(C)CC4=O)OC3(C)CCC2C1(C)C (stereo unspecified)	-6.11	inactive	inactive	–	–	–
CC(C)(C)NC(=O)[C@@H](c1cccnc1)N(C(=O)c1ccco1)c1ccc(C(C)(C)C)cc1	5	inactive	inactive	–	–	–
C=C[C@H]1[C@H](O[C@@H]2O[C@H](CO)[C@@H](O)[C@H](O)[C@H]2O)OC=C(C(=O)OC)[C@H]1CC=O	-32.8	inactive	inactive	–	–	–
CC1=CCC[C@@H]2[C@@](C)(CCc3ccoc3)[C@H](C(=O)O)CC[C@@]12C	14.3	inactive	inactive	–	–	–
COC(=O)C1C(c2ccc(O)cc2)C(C(=O)O)C1c1ccc(O)cc1 (stereo unspecified)	-18.3	inactive	inactive	–	–	–
CC1CCC(=O)CC(O)C(O)CC(=O)O1 (stereo unspecified)	10.7	inactive	inactive	–	–	–
CCC(=O)O[C@H]1C(C)(C)[C@H]([C@@H](O)C(=O)OC)[C@]2(C)C(=O)[C@@]1(O)[C@H]1O[C@]13C1CC(=O)O[C@@H](c4ccoc4)[C@]1(C)CCC32 (stereo partly specified)	-20.6	inactive	inactive	–	–	–

Structure (SMILES)	activation [1] [%]	Potency [2]	Potency [3]	Potency [1]	activity change, negative = inhibition [2]	activity change, negative = inhibition [3]
C=C(C(=O)O)C1CCC2(C)CCC(O)C(=C)C2C1 (stereo unspecified)	9.82	inactive	inactive	–	–	–
COc1cc(CCO)ccc1O[C@@H]1O[C@H](CO)[C@@H](O)[C@H](O)[C@H]1O	5.36	inactive	inactive	–	–	–
C[C@@H]1O[C@@H](O[C@H]2[C@H](OC(=O)C34CCC5(C)C(=CCC6C7(C)CC(O)C(O[C@@H]8O[C@H](C(=O)O)[C@@H](O)[C@H](O)[C@H]8O)C(C)(C(=O)O)C7CCC65C)C3CC(C)(C)CC4O)O[C@H](C)[C@@H](O)[C@@H]2O)[C@H](O)[C@@H](O[C@@H]2OC[C@](O)(CO)[C@H]2O[C@@H]2O[C@H](CO)[C@@H](O)[C@H](O)[C@H]2O)[C@H]1O (stereo partly specified)	8.4	–	–	–	0.837% [at 11.2 µM]	5.31% [at 11.2 µM]
CN(C)CCn1cc(S(=O)(=O)c2cccc(F)c2)c2cccnc21	-7.16	inactive	inactive	–	–	–
C=C1C(=O)O[C@@H]2[C@H]3C(C)=CC(=O)C3=C(C)[C@@H](OC(=O)/C(C)=C\C)[C@H](O)[C@@H]12	–	inactive	inactive	16.6 µM (active)	–	–
CC1=CC(=O)CC(C)(C)C1CCC(C)O[C@@H]1O[C@H](CO[C@@H]2OC[C@@H](O)[C@H](O)[C@H]2O)[C@@H](O)[C@H](O)[C@H]1O (stereo partly specified)	-10.7	inactive	inactive	–	–	–
COc1c2c(c(C)c3c1C(=O)OC3)OC1(C)CC(O)C34OC(O)(CCC3(C)C1C2)OC4(C)C (stereo unspecified)	-6.87	inactive	inactive	–	–	–
C=C1CCC2C(C)(C)C(O)CCC2(C)C1CCC(C)CCO (stereo unspecified)	6.25	inactive	inactive	–	–	–
COc1cc2c(cc1O)[C@H](c1ccc(O[C@@H]3O[C@H](CO)[C@@H](O)[C@H](O)[C@H]3O)c(OC)c1)[C@@H](CO)[C@](O)(CO)C2	-15.3	inactive	inactive	–	–	–
COc1ccc(S(=O)(=O)Nc2cc(Cl)cc(Cl)c2OC)cc1N1CCNCC1	8.04	inactive	inactive	–	–	–
CC1CCCC(O)CCC/C=C/c2cc(OS(=O)(=O)O)cc(O)c2C(=O)O1 (stereo unspecified)	-19.8	inactive	inactive	–	–	–
CC1(C)NC2N(C1=O)c1ccccc1C2(O)CC(C(=O)O)n1cnc2ccccc2c1=O (stereo unspecified)	-9.16	inactive	inactive	–	–	–
COc1cc(O)cc(/C=C/c2ccc(O[C@@H]3O[C@H](CO)[C@@H](O)[C@H](O)[C@H]3O)cc2)c1	-11.6	inactive	inactive	–	–	–
COc1cc(CCc2ccccc2)c(C(=O)O)c2c1CC(C(C)(C)O)O2 (stereo unspecified)	-13	inactive	inactive	–	–	–
C=CCc1ccc(O[C@@H]2O[C@H](CO[C@@H]3O[C@H](CO)[C@@H](O)[C@H](O)[C@H]3O)[C@@H](O)[C@H](O)[C@H]2O)c(O)c1	-5.34	inactive	inactive	–	–	–
C=C1C[C@]23C[C@H]1CC[C@H]2[C@]1(C)CCC[C@@]2(CO)C(=O)O[C@H]([C@H]21)[C@@H]3O	-6.11	inactive	inactive	–	–	–
CC(O)/C=C/C1OC(=O)CC1Nc1ccc(C(=O)O)cc1 (stereo unspecified)	-6.11	inactive	inactive	–	–	–
CCOc1ccc(S(=O)(=O)N2CCCCCC2)c2ccccc12	-13.7	inactive	inactive	–	–	–
CC(C)/C=C1\NC(=O)C(C(C)C)n2c1nc1ccccc1c2=O (stereo unspecified)	-10.7	inactive	inactive	–	–	–
C[C@@H]1CC[C@]2(C(=O)O)CC[C@]3(C)C(=CCC4[C@]5(C)C(CC[C@]43C)C(C)(C)[C@@H](O)[C@H](O)[C@@H]5O)C2[C@]1(C)O (stereo partly specified)	-4.46	inactive	inactive	–	–	–
C=C1C(=O)O[C@@H]2/C=C(/C)CC3C=C(C[C@H](OC(=O)/C(C)=C\C)[C@@H]12)C(=O)O3 (stereo partly specified)	–	inactive	inactive	11.7 µM (active)	–	–
Cc1ccc(C(=O)N2CCN(c3ccc([N+](=O)[O-])cc3)CC2)cc1Cl	1.91	inactive	inactive	–	–	–
COc1ccc(-n2c(=O)[nH]c3cc(C(=O)NCc4ccc(Cl)cc4)sc3c2=O)nc1OC	-16.1	inactive	inactive	–	–	–
COC1OC(=O)C2=C1C1(C)CCCC(C)(C)C1CC2O (stereo unspecified)	-8.04	inactive	inactive	–	–	–
C[C@@H]1C[C@@H](O)[C@@]23CO[C@]2(CO)CCC[C@@H]3[C@@]12C[C@@H](c1ccoc1)OC2=O	24.4	inactive	inactive	–	–	–
CCC(=O)OCC(=O)[C@@]1(OC(=O)CC)[C@@H](C)C[C@H]2[C@@H]3CCC4=CC(=O)C=C[C@]4(C)[C@@]3(F)[C@@H](O)C[C@@]21C	-5	inactive	inactive	–	–	–
